Laboratory results reported in PubChem BioAssay.
Calls of active or inactive are those of the source.

Assays:
[1] = system: Human papillomavirus type 1a protein E7 (residues 44-93); test: HPV1a E7 fragment binders on microarrays, primary screen, biochemical, small-molecule microarray, residues 44-93, 635 nm fluorescence (AID 1108); conditions: small-molecule microarray binding, fluorescence 635 nm; higher = more signal;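 note: E7 fragment applied at 1 µg/mL in TBST for 1 h at 4 C; score combines spot fluorescence with its signal to noise ratio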
[2] = modulators of HCV replicon luciferase signal, primary screen, HCV replication inhibitor project, Huh7 cells, luciferase reporter (AID 1109); conditions: 48 h, higher = more signal;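 note: huh7 hepatoma cells harbouring a luciferase neomycin HCV replicon reporter; luciferase luminescence as measure of HCV replicon replication; test concentration not given here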
[3] = molecular target: Left-right determination factor 2 (Homo sapiens) (UniProt O00292); test: LEFTY2 binders on small-molecule microarrays, primary screen, biochemical, small-molecule microarray, 635 nm fluorescence scan (AID 1110); conditions: LEFTY2 binding, higher = more signal
[4] = molecular target: Calmodulin-1 (Homo sapiens) (UniProt P0DP23); test: CALM1 binders on microarrays, EGTA buffer, profiling panel, biochemical, small-molecule microarray, Cy5-labelled CALM1 (AID 1111); conditions: Cy5-CALM1 binding fluorescence, higher = more signal;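 note: labelled calmodulin applied in Tris saline Tween buffer holding calcium plus EGTA and DTT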
[5] = molecular target: Calmodulin-1 (Homo sapiens) (UniProt P0DP23); test: calcium-bound CALM1 binders on microarrays, profiling panel, artefact control for SMM control-protein annotation, biochemical, small-molecule microarray, Cy5-labelled CALM1, plus calcium (AID 1112); conditions: Cy5-CALM1 binding fluorescence, higher = more signal;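 note: score merges spot fluorescence with signal to noise from triplicate slides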
[6] = small-molecule microarray binders of probe aWnt5a, primary screen, biochemical, biotinylated probe, 635/667 nm fluorescence (AID 1113); conditions: higher = more signal;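 note: score merges 667 nm fluorescence intensity with signal-to-noise per printed feature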
[7] = small-molecule microarray binders of probe aShh, primary screen, biochemical, biotinylated probe, 635/667 nm fluorescence (AID 1114); conditions: higher = more signal;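 note: probe is biotin-labelled aShh protein from a stem cell growth factor screen; measures binding of labelled protein to compounds printed on the slide; score merges feature fluorescence at 667 nm with signal-to-noise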
[8] = small-molecule microarray binders of probe aNog, primary screen, biochemical, biotinylated probe, 635/667 nm fluorescence (AID 1115); conditions: higher = more signal;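 note: probe is biotinylated aNog protein used at 0.15 µg/mL for 1 h at 4 C; z-score combines 667 nm fluorescence of each spot with its signal to noise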
[9] = molecular target: Torsin-1A-interacting protein 1 (Homo sapiens) (UniProt Q5JTV8); test: LAP1 binders from COS7 cell lysate, primary screen, small-molecule microarray, 635/667 nm fluorescence (AID 1116); conditions: COS7-hLAP1 lysate binding, 635 nm fluorescence, higher = more signal
[10] = molecular target: Alpha-bungarotoxin (Bungarus multicinctus) (UniProt P60615); test: alpha-bungarotoxin binders on microarray, profiling panel, artefact control for SMM control protein annotation, biochemical, small-molecule microarray, Alexa647 label, 635/667 nm fluorescence (AID 1117); conditions: alpha-BTX-A647 binding fluorescence, higher = more signal
Albumin (Bos taurus) = Albumin (Bos taurus) (UniProt P02769); test: bovine serum albumin binders on microarray, profiling panel, artefact control for SMM control protein annotation, biochemical, small-molecule microarray, Alexa647 label, 635/667 nm fluorescence (AID 1118); conditions: BSA-A647 binding, fluorescence 635 nm, higher = more signal;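 note: score merges 667 nm emission intensity and signal-to-noise per printed compound spot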
[11] = small-molecule microarray binders of probe aXIP, primary screen, biochemical, NeuroSMM set, 635/667 nm fluorescence (AID 1119); conditions: higher = more signal, called active from +8 up or from −8 down;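 note: probe is the protein aXip251-270 applied at 1 µg/mL to compound-printed slides; binding of probe to printed compounds measured as 667 nm fluorescence plus signal to noise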
[12] = small-molecule binders of probe aNOTCH3, primary screen, biochemical, small-molecule microarray, 635/667 nm fluorescence (AID 1120); conditions: higher = more signal;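 note: probe is a biotin-tagged antibody raised against NOTCH3 rather than NOTCH3 protein; score merges spot fluorescence near 667 nm with spot signal to noise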
[13] = small-molecule binders of probe aNOTCH2, primary screen, biochemical, small-molecule microarray, 635/667 nm fluorescence (AID 1121); conditions: higher = more signal;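 note: score merges feature fluorescence read at 667 nm with its signal to noise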
[14] = molecular target: Carbonic anhydrase 2 (Homo sapiens) (UniProt P00918); test: CAII small-molecule binders, profiling panel, biochemical, small-molecule microarray, Alexa647-labelled CAII (AID 1122); conditions: CAII-A647 binding fluorescence, higher = more signal
[15] = COS7 lysate on small-molecule microarray, probe aHis, 635 nm (AID 1123); conditions: COS7 cell lysate, fluorescence, higher = more signal;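 note: z-score combines 667nm fluorescence intensity with signal-to-noise per printed compound spot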
[16] = compound binding in COS7 lysate, probe aLAP1, primary screen, cell lysate, small-molecule microarray (AID 1124); conditions: probe aLAP1, fluorescence, higher = more signal;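 note: lysate comes from COS7 cells expressing LAP1 and is applied at 0.3 µg/mL; score merges spot fluorescence near 667 nm with signal-to-noise over triplicate slides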
Sam68 (KHDRBS1) = test: Sam68 small-molecule binders, primary screen, biochemical, small-molecule microarray, 635 nm fluorescence (AID 1125); conditions: small-molecule microarray binding, higher = more signal;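 note: score merges 667 nm channel intensity with signal to noise over triplicate slides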
[17] = system: Chordin-like protein 2 (CHRDL2); test: CHRDL2 small-molecule binders, primary screen, biochemical, small-molecule microarray, 635 nm fluorescence (AID 1126); conditions: small-molecule microarray binding, fluorescence 635 nm; higher = more signal;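 note: printed compound slides probed with Chrdl2 protein at 4 µg/mL for 1 h at 4 C; score merges 667 nm emission intensity with signal to noise over three replicate slides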
[18] = molecular target: Concanavalin-A (Canavalia ensiformis) (UniProt P02866); test: ConA small-molecule binders, primary screen, artefact control for SMM control protein annotation, biochemical, small-molecule microarray, Alexa647 label, 635 nm (AID 1127); conditions: ConA-A647 binding fluorescence, higher = more signal;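 note: z combines 667 nm emission intensity with signal-to-noise across three replicate slides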
Concanavalin-A (Canavalia ensiformis), sequence (P02866 whole entry, looked up): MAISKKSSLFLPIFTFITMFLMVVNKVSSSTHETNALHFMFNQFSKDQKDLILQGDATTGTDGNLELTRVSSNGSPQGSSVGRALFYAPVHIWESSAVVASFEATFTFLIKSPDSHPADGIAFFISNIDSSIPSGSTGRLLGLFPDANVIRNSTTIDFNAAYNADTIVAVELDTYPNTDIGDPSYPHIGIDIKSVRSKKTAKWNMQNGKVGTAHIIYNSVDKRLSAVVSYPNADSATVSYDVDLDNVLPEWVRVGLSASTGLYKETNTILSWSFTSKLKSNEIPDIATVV

Alpha-bungarotoxin (Bungarus multicinctus), sequence (P60615 whole entry, looked up): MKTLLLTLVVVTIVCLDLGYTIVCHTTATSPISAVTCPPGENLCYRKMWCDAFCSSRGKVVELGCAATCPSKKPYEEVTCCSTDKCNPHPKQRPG
Left-right determination factor 2 (Homo sapiens), sequence (O00292 whole entry, looked up): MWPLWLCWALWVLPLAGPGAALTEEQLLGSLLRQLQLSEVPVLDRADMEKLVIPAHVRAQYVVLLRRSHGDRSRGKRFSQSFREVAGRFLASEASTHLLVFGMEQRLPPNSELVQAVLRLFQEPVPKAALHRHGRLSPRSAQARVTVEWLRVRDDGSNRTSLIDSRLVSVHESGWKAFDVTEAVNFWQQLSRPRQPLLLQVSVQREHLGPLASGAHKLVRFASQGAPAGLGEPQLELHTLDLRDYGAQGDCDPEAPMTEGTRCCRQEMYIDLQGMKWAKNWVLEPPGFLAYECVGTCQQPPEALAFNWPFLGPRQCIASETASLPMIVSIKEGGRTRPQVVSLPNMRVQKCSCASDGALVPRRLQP
Albumin (Bos taurus), sequence (P02769 whole entry, looked up): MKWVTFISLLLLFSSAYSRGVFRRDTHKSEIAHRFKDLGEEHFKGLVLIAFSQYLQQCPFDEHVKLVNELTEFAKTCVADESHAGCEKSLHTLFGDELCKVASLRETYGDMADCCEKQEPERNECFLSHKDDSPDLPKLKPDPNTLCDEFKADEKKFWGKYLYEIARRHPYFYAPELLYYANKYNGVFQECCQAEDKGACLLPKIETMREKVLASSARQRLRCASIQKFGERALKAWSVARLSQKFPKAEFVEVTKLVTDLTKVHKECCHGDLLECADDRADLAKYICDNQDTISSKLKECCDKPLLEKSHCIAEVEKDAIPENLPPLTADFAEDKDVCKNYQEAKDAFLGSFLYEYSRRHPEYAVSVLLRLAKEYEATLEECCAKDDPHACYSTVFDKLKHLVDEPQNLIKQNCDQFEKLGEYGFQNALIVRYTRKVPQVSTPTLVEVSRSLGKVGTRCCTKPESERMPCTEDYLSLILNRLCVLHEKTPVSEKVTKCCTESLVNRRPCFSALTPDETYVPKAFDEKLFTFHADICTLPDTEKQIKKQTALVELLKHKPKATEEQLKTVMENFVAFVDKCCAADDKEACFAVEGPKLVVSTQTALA
Torsin-1A-interacting protein 1 (Homo sapiens), sequence (Q5JTV8 whole entry, looked up): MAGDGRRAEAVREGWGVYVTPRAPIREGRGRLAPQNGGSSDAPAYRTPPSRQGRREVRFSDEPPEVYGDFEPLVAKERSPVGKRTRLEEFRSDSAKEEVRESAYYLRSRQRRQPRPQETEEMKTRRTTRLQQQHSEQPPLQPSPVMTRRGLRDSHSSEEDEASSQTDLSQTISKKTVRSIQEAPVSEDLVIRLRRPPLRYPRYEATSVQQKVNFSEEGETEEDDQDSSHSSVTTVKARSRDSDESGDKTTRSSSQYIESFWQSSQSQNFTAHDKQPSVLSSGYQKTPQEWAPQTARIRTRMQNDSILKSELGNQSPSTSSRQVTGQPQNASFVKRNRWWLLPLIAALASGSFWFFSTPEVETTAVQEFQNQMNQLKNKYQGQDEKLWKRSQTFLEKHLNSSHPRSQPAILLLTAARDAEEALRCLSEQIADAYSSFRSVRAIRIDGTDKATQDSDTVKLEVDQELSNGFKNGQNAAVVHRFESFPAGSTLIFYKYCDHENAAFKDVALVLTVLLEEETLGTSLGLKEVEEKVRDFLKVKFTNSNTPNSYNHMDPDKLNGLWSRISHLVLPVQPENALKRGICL

Compound | composite z-score [1] | z-score [2] | composite z-score [3] | composite z-score [4] | composite z-score [5] | composite z-score [6] | composite z-score [7] | composite z-score [8] | composite z-score [9] | composite z-score [10] | composite z-score (Albumin (Bos taurus)) | composite Z-score [11] | composite z-score [12] | composite z-score [13] | composite z-score [14] | composite z-score [15] | composite z-score [16] | composite z-score (Sam68 (KHDRBS1)) | composite z-score [17] | composite z-score [18]
CC(C)CNC(=O)[C@@]1(C)c2ccccc2C(=O)N(Cc2ccc(OC(F)(F)F)cc2)[C@H]1c1ccc(CO)cc1 | -1.2 | 0.173 | -1.22 | -0.381 | 0.787 | -0.147 | -0.0769 | 0.264 | 1.5 | -0.36 | -0.2 | 0.416 (inactive) | -0.241 | -0.0094 | 0.706 | 1.17 | 0.559 | -0.718 | -1.3 | -1.74
COCCOC(=O)N1C(=O)[C@@]2(c3cc(C#CCNC(N)=O)ccc31)[C@H](c1ccc(OCCO)cc1)N1[C@H](c3ccccc3)[C@H](c3ccccc3)OC(=O)[C@H]1[C@@H]2C(=O)N1CCCCCCC1 | 0.853 | 0.225 | -0.11 | 0.914 | 0.966 | -0.027 | 0.485 | 0.401 | 0.242 | 1.24 | -0.208 | -0.333 (inactive) | 0.255 | -0.0059 | 0.174 | 0.043 | 0.332 | 0.82 | 0.137 | 0.669
CO[C@H]1COC(=O)[C@H](C)NC(=O)CC=C[C@@H](C)[C@H](NS(=O)(=O)c2ccc(C)cc2)COC(=O)[C@@H](OCc2ccccc2)C=C[C@@H]1C | -0.117 | -0.179 | 0.449 | -0.967 | -1.02 | -0.248 | -0.167 | -0.173 | -0.141 | -0.606 | 0.228 | 0.0585 (inactive) | -0.0932 | -0.154 | -0.367 | -0.959 | -0.659 | 0.133 | 1.03 | -0.333
CC[C@@H]1C=C(C(=O)O)[C@H](c2ccccc2)N1S(=O)(=O)c1ccc([N+](=O)[O-])cc1 | 0.672 | -0.661 | -0.52 | 0.354 | 0.202 | -0.0512 | -0.138 | -0.321 | 1.41 | 0.427 | 0.938 | 0.0692 (inactive) | 0.0793 | -0.0983 | 0.514 | 2.43 | 0.612 | 1.04 | -0.812 | 0.942
C=CCC(OC(C)=O)[C@@H]1[C@@H](N(Cc2cc3ccccc3o2)C(=O)c2ccc(C)cc2)c2cc(OCCCO)ccc2N1C(=O)c1ccc2ccccc2n1 (stereo not given in full) | -0.185 | 0.725 | 0.21 | -0.197 | 0.574 | -0.148 | -0.043 | 0.421 | -0.0354 | 0.432 | 0.659 | 0.0726 (inactive) | -0.0984 | -0.0037 | -0.135 | 0.043 | -0.348 | 0.0268 | 0.194 | -0.304
